# This is a sample that favours compounds with a hit; in the whole collection about 14% have one here.
# USP30 inh: blocks human USP30 ubiquitin-rhodamine cleavage | purified USP30, Ub-rhodamine cleavage fluorescence | inhibition, % at 25 µM | hit rate 5.3% among 47,000
# Target sequence (Q70CQ3 whole entry, looked up): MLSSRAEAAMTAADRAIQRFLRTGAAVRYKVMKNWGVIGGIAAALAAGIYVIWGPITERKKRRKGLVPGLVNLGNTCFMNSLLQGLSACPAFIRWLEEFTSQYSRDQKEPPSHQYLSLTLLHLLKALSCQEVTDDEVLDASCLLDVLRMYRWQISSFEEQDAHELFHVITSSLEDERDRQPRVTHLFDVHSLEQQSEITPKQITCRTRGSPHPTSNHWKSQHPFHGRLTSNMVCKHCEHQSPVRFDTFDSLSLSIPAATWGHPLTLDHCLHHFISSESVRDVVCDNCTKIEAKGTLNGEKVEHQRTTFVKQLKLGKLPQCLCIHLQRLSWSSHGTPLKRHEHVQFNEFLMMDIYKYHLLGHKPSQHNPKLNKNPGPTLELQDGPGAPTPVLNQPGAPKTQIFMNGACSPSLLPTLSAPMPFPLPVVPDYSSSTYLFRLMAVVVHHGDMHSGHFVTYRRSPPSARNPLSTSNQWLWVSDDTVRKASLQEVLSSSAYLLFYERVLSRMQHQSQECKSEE
# USP28 block: inhibitors of human USP28 deubiquitinase. inhibition, % at 25 µM. hit rate 3% among 47,000. AID 1645857. purified USP28, Ub-rhodamine cleavage fluorescence, 30 min. Q96RU2
# USP10 block: blocks human USP10 ubiquitin-rhodamine cleavage. Q14694. purified USP10, Ub-rhodamine fluorescence, 60 min. inhibition, % at 20 µM. hit rate 1.1% among 47,000. AID 1645856
# USP17 inh: human USP17-like deubiquitinase inhibition; purified USP17, Ub-rhodamine cleavage fluorescence, 3 h; A8MUK1; inhibition, % at 50 µM; hit rate 6.5% among 47,000; AID 1645855
# USP8 inh: human USP8 deubiquitinase inhibition; purified USP8, Ub-rhodamine cleavage fluorescence, 30 min; inhibition, % at 20 µM; hit rate 4.2% among 47,000
# * hit, by the source's call; i = inactive; / = no result given. No stated cut-off is given here; in the data, active means inhibition above about 30%; inactive means the rest.
SMILES,USP30 inh,USP28 block,USP10 block,USP17 inh,USP8 inh
Cc1ccn2c(=O)c(C(=O)Nc3ccc4c(c3)OCCO4)cnc2c1,1.1,14.2,-2.9,-4.1,-52.3
Cn1c(SCC(=O)N2CCN(c3ccccc3)CC2)nnc1-c1ccc([N+](=O)[O-])cc1,25.4,13.6,1.4,13.1,-77.9
COc1cc(NC(=O)CCC(=O)Nc2ccc3nc(N4CCOCC4)cc(C)c3c2)cc(OC)c1OC,28.1,11.7,2.0,16.4,13.4
Cc1ccc(C(=O)NCC(c2cccnc2)S(=O)(=O)c2ccc(F)c(C)c2)cc1 (centres undefined),29.4,5.8,-5.2,4.5,5.9
CCN1CCN(CCCN2C(=O)C3C(C(=O)Nc4cc(Cl)cc(Cl)c4)C4C=CC3(O4)C2C(=O)NC2CCCCC2)CC1 (centres undefined),3.3,12.6,-3.5,6.4,0.1
Cc1ccc2c(Nc3ccc(F)cc3)c(C(=O)N3CCCCC3)cnc2n1,-12.8,-0.1,-2.6,-4.8,0.1
O=C(Cc1ccccc1)N1CCN(c2nccn2-c2cccc(Cl)c2)CC1,-29.3,-16.9,-3.5,-28.8,-6.2
Cc1ccc(-c2n[nH]c3c2C(c2ccccc2F)N(c2ccccc2)C3=O)cc1 (centres undefined),54.8*,3.5,26.5,68.6*,70.7*
C/C(=C\Cc1c(O)cc(C)c(C=O)c1O)CC[C@@]1(C)[C@H](C)CCC(=O)[C@@H]1C,27.7,7.0,37.5*,49.8*,13.4
Cc1cc(C)c(C(=O)CSc2nnc(-c3ccccc3)o2)cc1C,-57.3,-16.3,-4.2,5.4,56.3*
Cc1ccc(-c2c3c4n(c(-c5ccc(Cl)c(Cl)c5)cn4c2C(=O)NC2CCCCC2)CCCC3)cc1,-90.7,-28.1,-4.3,-2.4,43.8*
COc1ccccc1N1CCN(C(=O)Cc2ccccc2[N+](=O)[O-])CC1,2.9,0.6,-2.1,-13.6,-4.8
COCCCNC(=O)COc1c(-c2ccc(OC)cc2)oc2ccccc2c1=O,49.2*,17.9,-0.8,23.2,29.4
Cc1ccccc1C(=O)Nc1ccc2c(c1)Sc1ncccc1C(=O)N2C,-50.6,-7.3,-6.4,5.2,10.1
COc1ccc(-c2noc(C(=O)NC3CC(C)(C)NC(C)(C)C3)n2)cc1OC,9.6,1.1,0.6,4.7,4.4
O=C(Nc1ccccc1F)c1cc(-c2cccnc2)n[nH]1,/,/,4.7,69.8*,2.4
Cc1ccc(-c2nc(Cn3cnc4ccccc4c3=O)cs2)cc1,57.9*,33.1*,14.7,37.3*,37.0*
CC(=O)N1c2ccccc2NC2=C(C(=O)CC(c3ccco3)C2)C1c1ccc(Cl)cc1 (centres undefined),-56.1,-6.4,-0.9,17.7,42.7*
O=S(=O)(NCCn1cnc2ccccc21)c1ccc(Br)cc1,-5.2,3.1,-5.0,4.0,-97.7
Cn1c(SCCOc2ccccc2)nnc1-c1ccc2c(c1)OCCCO2,7.4,4.1,1.8,3.1,3.3
COc1ccc(NC(=O)CSc2ncnc3c2oc2ccccc23)c(OC)c1,19.6,10.8,-0.4,32.1*,0.2
Cc1nnc(-c2cc(S(=O)(=O)NCc3ccc(Cl)cc3)c[nH]2)o1,10.2,8.8,1.1,6.4,10.6
Cc1ccc(NC(=O)CSc2nnc(-c3cccnc3)o2)cc1F,22.4,16.4,-0.6,14.3,5.1
COCCn1cc(CN2CCC(O)(c3ccccc3F)CC2)c2ccccc21,34.7*,26.3,-0.1,9.4,32.2*
CN(C)C(=O)N1CCC(c2nc3ccc(-c4cccc(F)c4)cn3n2)CC1,0.1,0.7,1.3,-124.8,-31.7
SMILES,USP30 inh,USP28 block,USP10 block,USP17 inh,USP8 inh
COc1ccc(NS(=O)(=O)c2cccc(NC(=O)CCOc3ccccc3OC)c2)cc1,/,/,6.4,-3.3,6.7
Cc1cccc(CNC(=O)c2cc(N(C)C)n3nccc3n2)c1,-16.3,-15.1,-5.7,-15.0,-28.4
N#Cc1cccc(NC(=O)Nc2cccn(Cc3ccccc3F)c2=O)c1,27.2,82.2*,71.3*,85.5*,93.7*
COc1cc2c(cc1OC)C(COc1ccccc1OC)N(C(=O)c1ccc3ccccc3c1)CC2 (centres undefined),-31.2,3.8,-3.0,51.8*,87.7*
Cc1c(O)ccc2c(=O)c(-c3cc4ccccc4o3)coc12,8.5,3.5,3.0,2.8,18.7
CC(=O)NC(CC(=O)OCC(=O)Nc1cc(S(=O)(=O)N2CCCCC2)ccc1C)c1ccccc1 (centres undefined),8.1,6.7,1.4,0.5,-31.1
Cn1c(=O)c2c(nc(SCc3nnc(-c4ccccc4)o3)n2Cc2ccc(F)cc2)n(C)c1=O,62.7*,33.0*,1.3,59.1*,-37.3
Cc1ccccc1C(=O)N1CCN(CCNC(=O)C(=O)Nc2ccc(Cl)cc2)CC1,42.4*,12.9,-3.1,15.4,13.0
CCc1cc(=O)n(CC(=O)Nc2cc(C)ccc2OC)c(N2CCOCC2)n1,58.7*,27.0,1.6,36.2*,13.8
COC(=O)c1sccc1OCC(=O)c1sc(-c2ccccc2)nc1C,12.3,7.5,7.6,3.8,13.4
Cc1ccc(N(CC(=O)N2CCC(Cc3ccccc3)CC2)S(=O)(=O)c2ccccc2)cc1C,17.9,12.2,9.0,8.0,11.5
Cc1ccc(NC(=O)N2CCC3(CC2)N=C(c2ccccc2)C(=O)N3)cc1C,23.5,7.8,4.2,37.1*,11.7
COc1ccc(CNC(=O)CCNS(=O)(=O)c2ccc3c(c2)CCN3C(C)=O)cc1,-18.4,-5.0,-0.7,-3.7,-9.8
CC1CCCCN1c1nc(-c2ccccc2)nc2sc(-c3ccccc3)cc12 (centres undefined),-18.4,-10.8,1.6,-11.1,-4.5
O=C1CC(NS(=O)(=O)c2ccc3ccccc3c2)CN1c1cccc(F)c1 (centres undefined),22.9,11.9,9.4,54.5*,10.4
O=c1[nH]c(CN2CCN(c3ccccc3)CC2)nc2ccccc12,11.8,-7.4,2.7,2.4,-0.1
Cc1cc(NC(=O)c2ccccc2F)ccc1-c1cc2ccccc2oc1=O,12.1,13.6,4.3,4.7,-22.0
O=C(CSc1nccn1-c1ccc([N+](=O)[O-])cc1)NCc1ccccc1,/,/,1.8,-32.9,3.1
Cc1sc2c(=O)n(C(C)C)cnc2c1C(=O)Nc1cccc(F)c1,-20.2,-3.1,17.2,-34.7,8.5
CCOc1ccc(NC(=O)Cn2c(=O)n(CCC(=O)NCc3ccco3)c(=O)c3ccccc32)cc1,2.7,8.3,44.6*,71.3*,45.0*
CCOc1cc(C2C3=C(CC(C)(C)CC3=O)Nc3onc(C)c32)ccc1O (centres undefined),45.2*,11.6,0.6,50.9*,15.0
Cc1[nH]c(C(=O)NC2CCCCCC2)c(C)c1S(=O)(=O)N1CCCC1,-34.4,-9.7,8.3,43.0*,38.7*
COc1ccnc(N=CN(C)C)c1C#N,3.5,-5.5,0.5,-2.1,7.2
Cc1cccc(C2CCCCCN2C(=O)c2cn(CC(N)=O)nn2)c1 (centres undefined),-12.2,-4.2,-0.6,-30.1,-186.1
NC1=CC(=O)C(Nc2ccccc2O)=CC1=O,-35.4,-5.4,9.5,42.0*,36.3*
